SMILES strings stand for the structures. Hit rate of the full screen: of about 280,000 compounds, about 50 (0.02%) were called active. Many of the other results were omitted from the sample, so actives are more common in it than they were. Results with a measured potency or affinity are listed apart. Values without a mark were called inactive. No stated cut-off is given here; in the data, active means activation above about 50% (passing the limit was not always enough); inactive means the rest.

The target in this test is Kappa-type opioid receptor (Homo sapiens) (UniProt P41145). The test is described as follows: kappa opioid receptor activators – cell-based, luminescence, uHTS, primary screen (AID 1777). Particulars: KOR beta-arrestin recruitment, at 10 µM, hits give high values.
Sequence of Kappa-type opioid receptor (Homo sapiens) (P41145 whole entry, looked up): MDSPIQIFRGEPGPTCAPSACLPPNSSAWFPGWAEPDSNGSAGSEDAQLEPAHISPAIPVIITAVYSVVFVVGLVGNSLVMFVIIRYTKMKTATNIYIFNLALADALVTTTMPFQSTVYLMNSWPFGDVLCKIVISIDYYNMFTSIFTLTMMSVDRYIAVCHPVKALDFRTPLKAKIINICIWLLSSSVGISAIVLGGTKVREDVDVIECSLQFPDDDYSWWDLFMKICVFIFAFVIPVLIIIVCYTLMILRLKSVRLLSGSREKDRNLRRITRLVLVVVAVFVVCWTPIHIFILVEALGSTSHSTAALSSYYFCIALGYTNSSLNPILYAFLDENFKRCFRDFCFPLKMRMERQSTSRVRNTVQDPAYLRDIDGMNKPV
As to `CCC(C)(C(=O)NC1CCCC1)N(Cc1cccs1)C(C)=O` (centres undefined), the activation was -2.2%.

Regarding `CC(=O)Nc1ccc(N/C=C/C(=O)c2ccccc2)cc1`, the activation is -0.7%. The same measure for `Cc1ccc2[nH]c(=O)c(CN(C)C(=O)c3ccccn3)cc2c1`: -3.6%. The same measure for `C=C(C)CSc1nnc2n(Cc3ccccc3)c(=O)c3c4c(sc3n12)CCC4`: -1.4%; for `CCN(CC)CCNc1nc(C(F)(F)F)nc2c1nnn2Cc1ccccc1`: -3.1%. Turning to `CCC1(c2ccc(F)cc2)NC(=O)N(CC(=O)Nc2ccccc2Cl)C1=O` (centres undefined), the activation was -0.1%. As for `Cn1c(=O)c2c(nc(Oc3ccc4c(c3)OCO4)n2Cc2ccc(Br)cc2)n(C)c1=O`, the activation was 9.8%.

As for `COc1ccc(S(=O)(=O)Nc2ccccc2C(=O)Nc2nc(-c3ccc(F)cc3)cs2)cc1OC`, the activation was 15.1%. On to `Cc1ccc(OC(C)c2nnc(N)s2)cc1Cl` (centres undefined), for which the activation was -0.5%. The same measure for `O=C(CSc1nnc(CNC(=O)c2c(F)cccc2F)o1)c1ccccc1`: 4.5%; for `CC(=O)Nc1ccc(NC(=O)C(C)Sc2n[nH]c(=O)n2Cc2ccccc2)cc1` (centres undefined): -2.2%.

Turning to `NC1=NC(c2cn[nH]c2-c2ccc(F)cc2)n2c(nc3ccccc32)N1` (centres undefined), the activation was 0.5%. The result for `Cc1ccc(S(=O)(=O)N2CCN(CC(=O)N/N=C/C=C/c3ccccc3)CC2)cc1` reads 0.3%; that for `CCC(C)(C(=O)NC1CCCCC1)N(Cc1ccco1)C(=O)c1ccc2c(c1)OCO2` (centres undefined), 1.2%; that for `Cc1cc(Nc2ccc(Cl)cc2)n2ncnc2n1`, -0.8%. The result for `COc1cc([N+](=O)[O-])ccc1NC(=O)Nc1ccc(C(=O)N2CCCC2)cc1` reads -5.9%; that for `COC(=O)c1ccc(NC(=S)N(Cc2cccnc2)Cc2ccco2)cc1`, -0.8%; that for `CCCn1c(-c2cccs2)nc2nc3ccccc3nc21`, 13.8%. The same measure for `COCC(=O)N(Cc1cc2ccccc2[nH]c1=O)c1ccc(OC)cc1`: 9.6%; for `C=CCSc1nc(C)c(CCC(C)C)c(=O)[nH]1`: -2.2%; for `c1ccc(Cn2c(-c3cccs3)nc3nc4ccccc4nc32)cc1`: 65.7% (active).

Take `COc1ccc(NC2=NCCCCC2)cc1`: the activation was -4.3%. The same measure for `Cc1ccc(C(=O)NCCN2C3=NC[C@H](C)N3C[C@H]2Cc2ccc(O)cc2)cc1Br`: 25.2%.

`O=C(CSc1nnc(-c2ccccn2)n1Cc1ccco1)c1ccc(Cl)cc1`: the activation is 81.9%. For `O=C(NC1CCCCC1)c1ccc(S(=O)(=O)N2CCOCC2)cc1`, the activation was 2%.

As for `CC1CCCN(C(=S)Nc2ccc(S(=O)(=O)N3CCCCC3)cc2)C1` (centres undefined), the activation is -0.4%.

As for `CC(=O)N(Cc1ccco1)C1(C(=O)NC2CCCCC2)CCCCC1`, the activation is 2.1%. The same measure for `O=C(c1cnccn1)N(Cc1cccs1)C1(C(=O)NC2CCCCC2)CCCCC1`: 64.7% (active); for `COc1ccc(-n2c(C)cc(C(=O)COc3ccc(-n4cnnn4)cc3)c2C)cc1`: 3.1%; for `CCOc1ccc(-n2c(=O)c3sccc3n(CC(=O)NCC3CCCO3)c2=O)cc1` (centres undefined): -4.3%. The result for `COc1ccc(OC)c2[nH]c(=O)c(CCNC(=S)NC(C)(C)C)cc12` reads -9%; that for `CC(=O)N1CCC(C(=O)NC2CC(C)(C)Cc3c2cnn3-c2ccc(F)cc2)CC1` (centres undefined), -2.2%. In the case of `CC(N=C(NC#N)Nc1ccncc1)C(C)(C)C` (centres undefined), the activation is -0.9%. Turning to `O=C1C2ON(c3ccccc3)C(c3cccnc3)C2C(=O)N1c1ccccc1` (centres undefined), the activation was -3.9%. The result for `CC1(C)Cc2c(cnn2-c2cccc(F)c2)C(NC(=O)c2csnn2)C1` (centres undefined) reads 5.1%.

For `CCCC(=O)NC(c1ccc(Cl)cc1Cl)c1ccc2cccnc2c1O` (centres undefined), the activation was -5.3%. The result for `Cc1cc(C)cc(C(=O)NCC(=O)OCC(=O)N2CCN(S(=O)(=O)c3ccc4ccccc4c3)CC2)c1` reads -0.4%; that for `COc1ccccc1NC(=O)CSc1nnc(-c2ccccn2)n1Cc1ccco1`, 17.1%; that for `C(=C\c1ccccc1)/CSc1nnc(-c2cnccn2)n1Cc1ccco1`, 16.2%. The same measure for `COc1ccc2cc(CN(CC3COCCO3)S(=O)(=O)c3c(C)cc(C)cc3C)c(=O)[nH]c2c1` (centres undefined): -0.5%. Take `CC(=O)N(Cc1ccco1)C1(C(=O)NC2CCCC2)CCCCC1`: the activation was -1%. The result for `CN(C)/C=C/C(=O)c1ccc(S(=O)(=O)c2ccccc2)cc1` reads -5%; that for `O=C(c1ccc(=O)[nH]c1)N(Cc1ccco1)C1(C(=O)NC2CCCC2)CCCCC1`, 6%. The result for `COc1ccc(CCN2C(=O)CSC2=Nc2ccc(C)cc2C)cc1OC` reads 9.8%; that for `Cc1ccc(C(=O)NC(=S)Nc2cccc(NC(=O)c3ccccc3Cl)c2)cc1[N+](=O)[O-]`, 1.9%. The result for `CCOC(=O)N1CCC(N(CCOC)C(=O)Nc2ccc(Cl)c(Cl)c2)CC1` reads -4.1%; that for `COc1ccc2nc(NC(=O)CCNS(=O)(=O)c3ccc4c(c3)oc(=O)n4C)sc2c1`, -3.3%.

As for `Cc1cccc(N2CCN(C(=O)c3cccc(N4CCCC4=O)c3)CC2)c1C`, the activation is -3.4%.

As for `Cc1ccc(O)c(C(=O)c2cnn(C(=O)COc3ccc(Cl)cc3)c2)c1`, the activation is 0.1%. For the compound `Cn1cccc1/C=N/N1CCN(Cc2cccc3ccccc23)CC1`, the activation is 3%. The result for `O=C(Cc1cccs1)N(Cc1cccs1)C1(C(=O)NC2CCCC2)CCCCC1` reads -2.8%; that for `O=C(c1ccc([N+](=O)[O-])cc1)N(Cc1ccc(Cl)cc1Cl)N1C(=O)CCCC1=O`, -0.8%. The result for `Cc1cccc(-n2ccnc2CN2CCN(C(C)C)C(CCO)C2)c1` (centres undefined) reads 8%; that for `Nc1ccc2nc(SCC(=O)c3ccccc3)sc2c1`, -1.7%; that for `CC(CNC(=O)c1ccc2c(c1)OCO2)c1ccc([N+](=O)[O-])cc1` (centres undefined), -4.6%. Turning to `Clc1ccc(CSc2nnc(-c3cccnc3)n2Cc2ccco2)c(Cl)c1`, the activation is -2.8%.

On to `Cn1c(=O)c2c([nH]c(OCc3ccc(Cl)cc3Cl)[n+]2Cc2ccc(F)cc2)n(C)c1=O`, for which the activation was 6.8%. The same measure for `O=c1cc(N2CCN(c3ccccc3)CC2)[nH]c(=O)n1Cc1ccc(F)cc1`: -5.2%; for `CCOc1ccc(N2C(=O)Nc3ccc(Br)cc3C2(O)C(=O)NCCN(C)C)cc1` (centres undefined): -0.1%.
